Source: PubChem BioAssay AID1159580 (chemical genetic matrix, 2015)
“And” between values parts separate entries of the source, which are not always exact repeats. Equal entries are not always repeated. The campaign covered roughly 5,500 compounds. About 2,000 (36%) were called active. Roughly 18% stayed inconclusive and do not appear here. Rule as the data show it: active = normalized growth mostly below about 0.91 (no sharp cut-off); inconclusive = no clear call, values can overlap the other calls; inactive = mostly above about 0.92. Some of the results follow.

Assay: chemical genetic growth profiling, strain panel (AID 1159580);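 also: tested at 20 µM; growth read once vehicle control cultures reached saturation at 30 °C; 1 = growth at the plate median or of vehicle wells; lower values mean less growth of the strain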
Settings: S. cerevisiae deletion strains, growth OD

Measured: normalized growth

CCOC(=O)NNc1nncc2ccccc12
inactive: locus YAL013W, strain DEP1, stronger effect = lower value 0.992 | locus YAL021C, strain ccr4, stronger effect = lower value 1 | locus YAL026C, strain drs2, stronger effect = lower value 1.03 | locus YAL030W, strain snc1, stronger effect = lower value 1.02 | locus YBL061C, strain skt5, stronger effect = lower value 1.01 | locus YBR009C, strain hhf1, stronger effect = lower value 0.973 | locus YBR021W, strain FUR4, stronger effect = lower value 0.964 | locus YBR023C, strain chs3, stronger effect = lower value 1.02 | locus YBR171W, strain sec66, stronger effect = lower value 1.01 | locus YBR229C, strain ROT2, stronger effect = lower value 0.991 | locus YBR231C, strain swc5, stronger effect = lower value 0.993 | locus YBR279W, strain paf1, stronger effect = lower value 1.02 | locus YCL011C, strain gbp2, stronger effect = lower value 1.04 | locus YCL016C, strain dcc1, stronger effect = lower value 1.03 | locus YCL029C, strain bik1, stronger effect = lower value 0.97 | locus YCL061C, strain MRC1, stronger effect = lower value 0.994 | locus YCL069W, strain vba3, stronger effect = lower value 1.02 | locus YCR088W, strain abp1, stronger effect = lower value 1.01 | locus YDL005C, strain med2, stronger effect = lower value 1.03 | locus YDL035C, strain GPR1, stronger effect = lower value 0.978 | locus YDL040C, strain nat1, stronger effect = lower value 0.996 | locus YDL074C, strain BRE1, stronger effect = lower value 1.01 | locus YDL101C, strain DUN1, stronger effect = lower value 0.991 | locus YDL134C, strain PPH21, stronger effect = lower value 0.979 | locus YDL185W, strain tfp1, stronger effect = lower value 0.983 | locus YDL192W, strain arf1, stronger effect = lower value 0.98 | locus YDR001C, strain nth1, stronger effect = lower value 1.01 | locus YDR069C, strain doa4, stronger effect = lower value 0.985 | locus YDR101C, strain arx1, stronger effect = lower value 0.993 | locus YDR137W, strain rgp1, stronger effect = lower value 1.03 | locus YDR150W, strain NUM1, stronger effect = lower value 1 | locus YDR159W, strain sac3, stronger effect = lower value 0.94 | locus YDR162C, strain NBP2, stronger effect = lower value 0.987 | locus YDR195W, strain ref2 0.981 | locus YDR297W, strain sur2, stronger effect = lower value 1 | locus YDR318W, strain mcm21, stronger effect = lower value 0.974 | locus YDR334W, strain swr1, stronger effect = lower value 1.03 | locus YDR335W, strain msn5, stronger effect = lower value 1.01 | locus YDR388W, stronger effect = lower value 0.973 | locus YDR392W, strain spt3, stronger effect = lower value 0.998 | locus YDR502C, strain sam2, stronger effect = lower value 0.969 | locus YEL003W, strain gim4, stronger effect = lower value 0.998 | locus YEL037C, strain rad23, stronger effect = lower value 1.02 | locus YEL061C, strain CIN8 (second series), stronger effect = lower value 1 | locus YEL061C, strain CIN8, stronger effect = lower value 1 | locus YER015W, strain faa2, stronger effect = lower value 1.01 | locus YER016W, strain bim1, stronger effect = lower value 1.02 | locus YER110C, stronger effect = lower value 0.972 | locus YER111C, strain swi4, stronger effect = lower value 1.01 | locus YER155C, strain BEM2 (second series), stronger effect = lower value 1 | locus YER155C, strain BEM2, stronger effect = lower value 0.99 | locus YER167W, strain BCK2, stronger effect = lower value 0.989 | locus YFR010W, strain ubp6, stronger effect = lower value 0.979 | locus YGL078C, strain dbp3, stronger effect = lower value 0.98 | locus YGL086W, strain mad1, stronger effect = lower value 0.995 | locus YGL167C, strain pmr1, stronger effect = lower value 1 | locus YGL173C, strain kem1, stronger effect = lower value 0.972 | locus YGL227W, strain vid30, stronger effect = lower value 1.02 | locus YGL240W, strain doc1, stronger effect = lower value 0.998 | locus YGL248W, strain PDE1, stronger effect = lower value 1 | locus YGL253W, strain hxk2, stronger effect = lower value 1.02 | locus YGR135W, strain pre9, stronger effect = lower value 0.97 | locus YGR229C, strain SMI1, stronger effect = lower value 0.984 | locus YGR252W, strain gcn5, stronger effect = lower value 0.962 | locus YHR013C, strain ard1, stronger effect = lower value 1.02 | locus YHR027C, strain rpn1, stronger effect = lower value 0.993 | locus YHR030C, strain SLT2, stronger effect = lower value 0.99 and 0.966 | locus YHR079C, strain IRE1 (second series), stronger effect = lower value 0.983 | locus YHR079C, strain IRE1, stronger effect = lower value 0.982 | locus YHR094C, strain hxt1, stronger effect = lower value 0.973 | locus YHR129C, strain ARP1, stronger effect = lower value 0.999 | locus YHR142W, strain chs7, stronger effect = lower value 1.04 | locus YHR200W, strain rpn10, stronger effect = lower value 0.981 | locus YIL066C, strain RNR3, stronger effect = lower value 0.987 | locus YIL073C, strain SPO22, stronger effect = lower value 0.913 | locus YIL125W, strain kgd1, stronger effect = lower value 0.987 | locus YIR030C, strain dcg1, stronger effect = lower value 0.977 | locus YJL092W, strain hpr5, stronger effect = lower value 1.01 | locus YJL095W, strain BCK1 (second series), stronger effect = lower value 1.02 | locus YJL095W, strain BCK1, stronger effect = lower value 1.04 and 0.976 | locus YJL115W, strain asf1, stronger effect = lower value 1.03 | locus YJL129C, strain trk1, stronger effect = lower value 1.02 | locus YJL134W, strain LCB3, stronger effect = lower value 0.994 | locus YJL154C, strain vps35, stronger effect = lower value 1.01 | locus YJL164C, strain tpk1, stronger effect = lower value 0.993 | locus YJL166W, strain qcr8, stronger effect = lower value 0.983 | locus YJL168C, strain set2, stronger effect = lower value 0.981 | locus YJL187C, strain SWE1 (second series), stronger effect = lower value 1 | locus YJL187C, strain SWE1, stronger effect = lower value 1.02 | locus YJR043C, strain POL32, stronger effect = lower value 0.952
